In all, about 69,000 compounds went through this assay and about 8,600 (12%) showed an effect of 50% or more. What follows is part of a selection rich in strong results, with near analogues and random picks from the rest.

The subject of this assay is Plasmodium berghei. Kind of assay: Screen against P. berghei liver stage (PbLuc), transformed with Luciferase, at 10uM. Format: functional, HepG2. The settings on record: tested at 10 uM.
Turning to `CNC(=O)CCc1cc(C2CCCN2C(=O)CO)nc(C)n1` (stereo not drawn), the INHIBITION is 29.4%. Regarding `COCC(=O)NCC1(COc2cccnc2)C[C@@H](O)[C@@H](O)C1` (stereo partly drawn), the INHIBITION is 57.4%. Regarding `CC(Cn1cncn1)NCc1ccc2nonc2c1` (stereo not drawn), the INHIBITION is given as 12%. For `Cc1cc(NC2CCN(c3ccccc3)C2)n2ncnc2n1` (stereo not drawn) the value was 4.94%; for `CN(Cc1ccc(C#N)cc1)Cc1noc(C(C)(C)C)n1`, 53.5%. As for `CCc1ccccc1Nc1noc2c1CN(C(=O)C1CCCO1)CC2` (stereo not drawn), the INHIBITION came out at -9.32%.

For the compound `N[C@@H]1c2ccccc2C2(CCN(C(=O)c3ccc(Cl)cn3)CC2)[C@H]1O`, the INHIBITION turned out to be 37.1%.

In the case of `Cc1cc(C)n(CCN2CCOC(CNc3cccnn3)C2)n1` (stereo not drawn), the INHIBITION was determined as -39.7%.

With `O=C(NCCO)NC(c1ccccc1)c1ccc2c(c1)CCCO2` (stereo not drawn), the INHIBITION is listed as 22.6%. In the case of `Cc1ccc(CN(CCN(C)C)C(=O)Nc2ccc(C)c(C#N)c2)s1`, the INHIBITION was found to be 60%. With `CSc1ccc(CNC(c2ccccc2F)c2nccn2C)cc1` (stereo not drawn), the INHIBITION was -27.24%. Under `COc1ccccc1C1(NCc2c(C)nc3c(C)cccn23)CCCC1` stands 49%. Under `CCC(CO)NCc1ccc(-c2ccccc2)o1` (stereo not drawn) stands 50.8%. Under `Cc1ccc(CN2CCCn3c(nc(CN4CCCC4)cc3=O)C2)s1` stands 43.2%. Take `Cc1cc(NC(=O)CN2CCCC2c2c(C)nn(C)c2C)on1` (stereo not drawn): the INHIBITION turned out to be 5.03%.

Regarding `Cc1nc2cc(=O)[nH]n2c(C)c1CC(=O)Nc1cnn(C(C)(C)C)c1`, the INHIBITION is 49.6%. Take `CN(C)C(=O)[C@@H]1C[C@@H]2CCN(Cc3ccc4c(c3)OCO4)C[C@@H]2O1`: the INHIBITION is reported as 13.1%. For `CCN1CCN(C(=O)NC(C)c2noc(-c3ccccc3)n2)CC1` (stereo not drawn) the value was 51.1%. Consider `Cn1ncc2c1C(COCC1CC1)N(Cc1ccoc1)CC2` (stereo not drawn), for which the INHIBITION was -29.3%. For `O=C(c1cn(CC(=O)N2CCCCC2)c2ccccc12)C1CC1` the value was 13.94%. For `CSc1ccc(CN(C)Cc2noc(C(C)(C)C)n2)cc1` the value was 56.9%; for `Cc1nnc([C@@]23CCO[C@@H]2CCN(S(C)(=O)=O)C3)o1`, 23.3%.

For the compound `Cc1cc(CNc2cccc(Cl)c2C)no1`, the INHIBITION is 16.165%. Regarding `CCS(=O)(=O)CCCOc1nc(-c2ccccc2Cl)no1`, the INHIBITION came to 50%. Consider `COC[C@H]1CC[C@H]2[C@H](CCN2S(=O)(=O)c2ccccc2)O1`, for which the INHIBITION was determined as 4.68%. With `CN1CC[C@H](c2ccccc2)[C@@H]2[C@H]1CCCCN2C(=O)c1cnccn1`, the INHIBITION came out at 57.4%. As for `O=C1CCC2(CCN(CC[C@@H](O)c3ccccc3)CC2)CN1CC1CC1`, the INHIBITION is -51.7%.

As to `OCCN1CCN(Cc2cc(Cl)cc3cccnc23)CC1`, the INHIBITION is 42.7%.

For `Cc1c[nH]nc1C1CCN(c2cnccn2)C1` (stereo not drawn), the INHIBITION is 9.745%. Take `CCOC(=O)c1ccc(S(=O)(=O)NCC(CC)N2CCCC2)cc1` (stereo not drawn): the INHIBITION worked out at -9.2%. `CC(C)(C)OC(=O)N[C@H]1CCN(c2cncc(Br)c2)C1`: the INHIBITION is recorded as 22%. On to `CCOCc1nc(N2CCCC2)sc1C(=O)NCCC(=O)OCC`, for which the INHIBITION is on record as 2.55%. On to `CC(NC(=O)NCc1cc[nH]n1)c1ccc2c(c1)CCC(=O)N2` (stereo not drawn), for which the INHIBITION stood at 51.2%.

For `NC(=O)C1CCN(C(=O)NCc2csc(Br)c2)CC1`, the INHIBITION was 16.9975%. Under `Cc1cc(NCCc2c[nH]cn2)nc(-c2cccnc2)n1` stands -14.1%; under `CCc1ccc(CN2C[C@@H]3COC[C@H](NS(C)(=O)=O)[C@@H]3C2)o1`, -12.2%. As to `O=C(N1CCC2(CC1)[C@H](O)C[C@@H]2O)C1(c2ccccc2F)CC1`, the INHIBITION was found to be 25.9%. For the compound `O=C(CN1CC(c2nc(-c3ccco3)no2)C1)NCC1CCCO1` (stereo not drawn), the INHIBITION was 17.7%.

Regarding `Cc1nn(C)c(C)c1C1CCCN1Cc1nc(C)c2ccccc2n1` (stereo not drawn), the INHIBITION is 12.7%. For `Cc1csc(C2CCCN(C(=O)c3c(C)nn4cccnc34)C2)n1` (stereo not drawn) the value was -2.53%; for `CC(C)c1nccn1C1CCCN(C(=O)CCc2cscn2)C1` (stereo not drawn), 62.1%; for `CCCn1nc2c(cc1=O)CN(Cc1nc(-c3ccco3)no1)CC2`, 20.8%. `c1cnc(N2CCO[C@H]3[C@H](OCC4CC4)CC[C@@H]32)nc1`: the INHIBITION was 21.6%. As to `Cc1nnc(CN2CCCC2c2ccc(Cl)c(Cl)c2)o1` (stereo not drawn), the INHIBITION turned out to be 21.5%. `Cc1cccc(Oc2ccccc2CNC(=O)C2CCC(=O)NC2)c1` (stereo not drawn): the INHIBITION is 37.9%. As for `CCOCC1CN(Cc2cnn(C)c2)Cc2nn(C)cc21` (stereo not drawn), the INHIBITION turned out to be 18.2%. Take `CCc1ccccc1-c1cc(OC)nc(N)n1`: the INHIBITION was 35%. Under `COc1ccc(CCN2CCCC(CN(C)Cc3ccc(C)o3)C2)cc1` (stereo not drawn) stands 70.6%; under `O=C(c1ccc(NCc2cccc(F)c2)cc1)N1CCC(CO)CC1`, -92.5%. Under `Cc1cc(OCC(=O)NCc2ccc(F)cc2)nnc1C` stands -3.08%; under `O=S(=O)(c1cccs1)N1CCCCC1c1ccn[nH]1` (stereo not drawn), 29.3%. Take `CN(Cc1nnc(C2CC2)n1C)C(=O)c1ccnc(OC2CCC2)c1`: the INHIBITION was -13.4%.

`Cc1nc(NS(=O)(=O)c2cccc(F)c2C)no1`: the INHIBITION is on record as 74.5%.

On to `Nc1nnc(SCC(=O)NCC(O)c2ccccc2)s1` (stereo not drawn), for which the INHIBITION was found to be -17.2%. Take `COc1ccccc1N1CCN(C(=O)COc2c(C)occc2=O)CC1`: the INHIBITION is recorded as 1.04%. Under `CC(NCc1cn(CCC(N)=O)c2ccccc12)c1nncn1C` (stereo not drawn) stands 32.7%; under `Cc1cccc(OCC(O)CN2CCN(c3nccs3)CC2)c1` (stereo not drawn), 77.4%; under `CN(Cc1nnc(C2CC2)o1)Cc1ccccc1N1CCOCC1`, 20.19%. Under `CC(C)(C)c1nccc(N2CCCCC2CNS(C)(=O)=O)n1` (stereo not drawn) stands 16.6%. On to `Fc1ccc(-c2nc(CN3CCCC3Cn3cncn3)co2)cc1F` (stereo not drawn), for which the INHIBITION worked out at 33.7%. Under `CCn1ncc(Nc2[nH]cnc3nc(C)nc2-3)c1C` stands 9%; under `COc1cccc(C(=O)NCc2ccccc2S(=O)(=O)N(C)CCO)c1`, 78.1%; under `O=C(CCc1cc2n(n1)CCCNC2)N1CCN(C2CCCC2)C(=O)C1`, -34.8%.

Consider `CCc1cnc(CNC(=O)NCCc2ccc(O)cc2)s1`, for which the INHIBITION is listed as 71.1%. In the case of `Cc1n[nH]cc1CNC(=O)CCCc1cccs1`, the INHIBITION amounted to 54.5%.

As to `COc1ccc(C)cc1C(C)NCc1cnnn1C` (stereo not drawn), the INHIBITION was found to be 0.818%. Consider `Cc1ccc(C(O)CNC(=O)Nc2cc(C)nn2C)cc1` (stereo not drawn), for which the INHIBITION is reported as -11.735%.

Take `Cc1cc(C(=O)Nc2cnn(CC(=O)NC3CCCC3)c2)c(C)s1`: the INHIBITION is given as 12.4%. As to `CCC(N)c1ccccc1OCC(=O)N1CCCC1` (stereo not drawn), the INHIBITION is given as -42.3%.

As for `CCC(C)N(CC)C(=O)c1ccc2[nH]nnc2c1` (stereo not drawn), the INHIBITION is reported as -29.1%. Take `COc1ccc2c(c1)OCC(Cc1ccnc(N)n1)C2` (stereo not drawn): the INHIBITION is on record as 11%.

Regarding `CSCc1nc(CCNC(=O)c2cnn(C(C)C)c2)cs1`, the INHIBITION was found to be 33.4%. Take `Cc1nc(CN2CCOCC3(CCN(c4cnccn4)CC3)C2)cs1`: the INHIBITION turned out to be -11.6%. Consider `COCc1nc2cc(NCc3csc(C)n3)ccc2o1`, for which the INHIBITION is given as 14.9%.

Regarding `Cc1cc2c(cc1Cl)C=CC1(CCN(CC(=O)NC3CCCC3)CC1)O2`, the INHIBITION is given as 80%. In the case of `N#CCCN(C(=O)CN1CCCC1Cc1ccccc1)c1ccccc1` (stereo not drawn), the INHIBITION is recorded as 38.5%. In the case of `Cc1ccc2c(c1)C(=O)NCC1(CCN(Cc3ccccc3)CC1)O2`, the INHIBITION was -6.92%. For `COC(=O)c1ccc(N2CCN(C(=O)C(C)C)C(C)C2)cc1` (stereo not drawn) the value was -37.6%.

The record behind these values is ChEMBL document CHEMBL4513216, “Probing the Open Global Health Chemical Diversity Library for Multistage-Active Starting Points for Next-Generation Antimalarials” (ACS Infect Dis, 2020).
